Screening data deposited in PubChem BioAssay by National Center for Advancing Translational Sciences (NCATS).
Hits are enriched below; roughly 3.2% of the tested compounds scored in any of these assays.
GLP1R inv ag: acts as inverse agonist at human GLP-1 receptor | P43220 | Potency, µM (doses to about 38.3 µM), actives largely listed as inhibitors | hit rate 1.6% among 410,000 | HEK293 GLP-1R CRE-luciferase, luminescence, 24 h; GLP-1R form is constitutively active | AID 624417; note: nearly all actives have a fitted effect of over 55% in size
Target sequence (P43220 whole entry, looked up): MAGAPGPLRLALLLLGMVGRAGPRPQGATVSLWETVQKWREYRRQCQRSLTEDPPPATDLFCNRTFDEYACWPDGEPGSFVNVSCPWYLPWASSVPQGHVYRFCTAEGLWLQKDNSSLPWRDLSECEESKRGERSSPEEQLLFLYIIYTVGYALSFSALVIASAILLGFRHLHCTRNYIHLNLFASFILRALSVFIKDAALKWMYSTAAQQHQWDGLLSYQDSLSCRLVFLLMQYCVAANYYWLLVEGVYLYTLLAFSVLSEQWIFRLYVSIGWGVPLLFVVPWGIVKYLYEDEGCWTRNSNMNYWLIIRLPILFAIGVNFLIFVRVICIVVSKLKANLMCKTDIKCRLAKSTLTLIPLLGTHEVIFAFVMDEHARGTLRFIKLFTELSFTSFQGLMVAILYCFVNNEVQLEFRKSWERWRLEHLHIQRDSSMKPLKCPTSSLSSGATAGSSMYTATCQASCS
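Luminescence readout: a drop in cAMP-driven luciferase signal flags inverse agonism at a constitutively active GLP-1R stably expressed in HEK293. Compound exposure lasted 24 hr at 37 deg C, 5% CO2.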
GLP1R ag: GLP-1 receptor (human) agonism | HEK293 GLP-1R CRE-luciferase, luminescence, 4-6 h; cells express a hypersensitive GLP-1R form | AID 624172 | Potency, µM (doses to about 45.6 µM), usual class: activators | hit rate 0.007% among 380,000
HEK293 tox: cytotoxicity counter-screen for GLP-1 receptor inverse agonists; HEK293 cAMP-luciferase reporter cells, luminescence, 24 h; Potency, µM (doses to about 38.3 µM), hits mostly inhibitors; hit rate 0.13% among 410,000; AID 624418;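 note: loss of luciferase light is scored as toxicity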
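A 23 nL compound transfer followed 12 hours of cell culture at 37 deg C; exposure then lasted 24 hr. Luciferase assay detection reagent was dispensed and plates read for luminescence after a 12 min room-temperature wait.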
ClpP mod: qHTS Assay for Activators of ClpP; ATP-dependent Clp protease proteolytic subunit (Bacillus subtilis (strain 168)), P80244; purified B. subtilis ClpP, FRET peptide cleavage, 20 min; Potency, µM (doses to about 57.5 µM); hit rate 1.9% among 340,000; active = well fitted falling curve with a large enough effect; inconclusive = small, poorly fitted or top-dose-only effect; inactive = no such curve, though single readings can be large or run the other way; note: the source files actives as falling curves though it sought activators and does not explain the sign; nearly all actives have a fitted effect of over 65% in size
Target sequence (P80244 whole entry, looked up): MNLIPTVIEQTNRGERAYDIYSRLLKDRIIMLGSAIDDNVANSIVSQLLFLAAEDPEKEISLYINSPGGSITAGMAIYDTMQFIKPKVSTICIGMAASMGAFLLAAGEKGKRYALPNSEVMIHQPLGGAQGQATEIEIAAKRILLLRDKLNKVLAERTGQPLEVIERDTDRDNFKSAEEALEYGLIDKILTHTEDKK
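Buffer: 100 mM Tris/HCl pH8, 100 mM KCl, 0.05% low protease BSA, 2.5% glycerol, 0.01% Tween-20. ClpP 10 microg/mL final; 20 min RT; delta FRET normalized to ADEP and DMSO controls.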
A number is an active result; n = inactive; u = inconclusive; x = no result given. Unless noted, calls come from the whole dose curve; as a rule, active = well fitted curve in the direction sought with a large enough effect; inconclusive = small, poorly fitted or top-dose-only effect, or another doubt; inactive = no such curve, though single readings can be large; an effect the other way counts as inactive or inconclusive.

SMILES	GLP1R inv ag	GLP1R ag	HEK293 tox	ClpP mod
COc1cccc(CC(=O)Nc2cc(C(F)(F)F)ccc2N2CCCC2)c1	n	n	n	n
COc1ccccc1CC(=O)N1CCN(c2ccccn2)CC1	n	n	n	22µM
CCOC(=O)c1c(NC(=O)Nc2ccccc2)sc(C)c1C	n	n	n	20µM
CC(C)(C)C1CCc2c(sc(NC(=O)c3ccc(Cl)cc3)c2C(=O)NCc2ccco2)C1 (centres undefined)	n	x	n	n
N=C(N)c1ccc(OCCCOc2ccc(C(=N)N)cc2)cc1	x	n	x	x
CCN1C(=O)[C@H]2[C@@H](c3ccc(-c4cccc(Cl)c4)cc3)N[C@@](C)(C(=O)OC)[C@H]2C1=O	11.2µM	n	n	n
C=CCN(c1ccccc1)S(=O)(=O)c1cccc(C(=O)NC2CCN(Cc3ccccc3)CC2)c1	12.6µM	n	u	n
S=C(Nc1ccccc1)N1CCCCCC1	n	n	n	n
CCCCn1cc(S(=O)(=O)c2cc(C)ccc2C)c(=O)c2cc(F)c(N3CCC(C)CC3)cc21	n	x	n	n
Cn1c(-c2ccc(Cl)cc2)cnc1NCc1cc2c(cc1[N+](=O)[O-])OCO2	4µM	n	u	n
CCOC(=O)c1cnc(-n2nc(C)cc2C)nc1N(CC)CC	n	n	2.82µM	n
CCOc1ccc(CCNC(=O)C(CC(C)C)N2Cc3ccccc3C2=O)cc1OCC (centres undefined)	u	x	n	n
Cn1cccc1C(=O)NC(=O)COC(=O)CC12CC3CC(CC(C3)C1)C2	n	n	n	n
COc1cccc(Nc2nc3ccc(C)cc3nc2-n2nc(C)cc2C)c1	n	x	n	u
N#Cc1c(N)n(-c2cccc(Cl)c2)c2nc3ccccc3nc12	n	n	n	n
CCOC(=O)c1cnc(-n2nc(C)cc2C)nc1NC	u	n	u	31.6µM
CCCn1cc(S(=O)(=O)c2ccc(OC)cc2)c(=O)c2cc(F)c(N3CCCC(C)C3)cc21 (centres undefined)	u	x	n	20µM
CCCc1cc(=O)[nH]c(Nc2ccccc2O)n1	n	x	n	n
Cc1ccc(CN(Cc2ccco2)C(=O)COc2cccc(C)c2C)o1	11.2µM	x	n	n
CC(C)CCNC(=O)c1ccc2c(c1)nc1n2CCCCC1	6.31µM	x	n	n
Cc1cc(N2CCCCC2)n2ncc(-c3ccccc3)c2n1	u	n	n	n
c1cc2c(cc1Cc1cncc(Cc3ccc4c(c3)OCO4)c1)OCO2	x	x	x	n
CCOC(=O)c1c(C)n(-c2ccccc2)c2ccc(OC(=O)c3ccccc3NC(=O)C(C)(C)C)cc12	u	x	u	n
O=C(Nc1ccccc1)N1CCCN(c2ccc(C(F)(F)F)cc2[N+](=O)[O-])CC1	7.94µM	n	n	x
Cc1c(CCOC(=O)c2ccc(Cl)cc2Cl)sc[n+]1CC(=O)c1ccc(Br)cc1	10µM	n	u	n
SMILES	GLP1R inv ag	GLP1R ag	HEK293 tox	ClpP mod
Cc1cccc(N2CCN(S(=O)(=O)c3cc(Br)cc4c3N(C(=O)C3CC3)CC4)CC2C)c1 (centres undefined)	n	n	n	n
CCNS(=O)(=O)c1ccc(CCC(=O)NCc2cccnc2)cc1	n	n	n	n
CCN1CCCC1CNCC(O)COc1ccc(C(C)(C)C)cc1C (centres undefined)	5µM	n	n	x
Cc1c(Cl)cccc1NC(=O)CCS(=O)(=O)c1cccc2nsnc12	n	n	n	n
NC(=O)c1cc([N+](=O)[O-])ccc1NCc1cccc2ccccc12	n	n	n	n
CC(C)CCNC(=O)c1onc(CSc2ccc(Cl)cc2)c1C(=O)NCCC(C)C	10µM	n	n	n
CC(Sc1nnnn1-c1ccc(Cl)cc1)C(=O)NCC(=O)Nc1ccc(F)c(F)c1F (centres undefined)	u	n	n	25µM
CC1=Nc2cc(C(=O)NCc3ccccc3Cl)ccc2Sc2c(C)ccc(C)c21	u	n	n	n
Cc1ccc(OCC(O)CNC(C)c2ccccc2)cc1C (centres undefined)	5.01µM	n	n	n
COc1ccc(Nc2nc(N3CCCCC3)c3ccccc3n2)cc1	5.6µM	n	u	n
O=C(c1ccccc1)C(CCc1ccccn1)CCc1ccccn1	u	n	n	3.5µM
C1=CC2=NC34CCCCC3CC3=C(CCCC3)N4C2=CC1=NC1CCCCC1 (centres undefined)	10µM	n	u	n
COc1ccc(-n2c(C)c([N+](=O)[O-])c3ccc(O)c(CN(C)C)c32)cc1	u	n	n	22.4µM
COCc1cc(C)nc(N2CCCCC2)c1C#N	n	n	n	22.4µM
NC(=S)NN=Cc1nccc2c(C(F)(F)F)cccc12	1.26µM	n	u	n
O=C(Nc1ccc2nsnc2c1)c1ccc2c(c1)OCO2	n	n	n	u
Cc1c(Br)cccc1NC(=O)c1sccc1-n1cccc1	u	n	n	8.9µM
Cc1ccc(C2NC(=O)c3c(sc4c3CCN(C)C4)N2)o1 (centres undefined)	n	n	n	28.2µM
CCOC(=O)c1cnc(-n2nc(C)cc2C)nc1Nc1ccc(C)cc1	u	n	u	n
Cc1cccc(NC(=O)CSc2nc3ccc(NC(=O)c4ccccc4)cc3s2)c1	n	x	n	u
CCCn1c(C(=O)OC)cc2c1ccn2-c1ccc(F)cc1	n	n	n	28.2µM
COc1ccccc1Nc1cc(C(=O)NCCCN(C)c2ccccc2)c2ccccc2n1	5.62µM	x	n	u
O=C(Nc1ccccc1)C1Cc2c(-c3ccccc3Oc3ccccc3)ccnc2O1 (centres undefined)	u	n	n	n
COCCNC(=S)N/N=C(\C)c1cc2ccccc2o1	u	n	7.9µM	n
CCOc1ccc(-c2cc(C(=O)N3CCN(c4cc(Cl)ccc4C)CC3)c3ccccc3n2)cc1	n	x	n	n
SMILES	GLP1R inv ag	GLP1R ag	HEK293 tox	ClpP mod
N#Cc1c(C(F)(F)F)cc(-c2cccs2)nc1SCc1cccnc1	n	n	n	8.9µM
CCS(=O)(=O)c1ccccc1C(=O)Nc1ccc(-c2nc3ccccc3s2)cc1	n	x	n	n
CCNC(=S)N/N=C/c1cc(C)ccc1C	4.47µM	n	5.62µM	n
COc1cc2c(cc1NC(=O)c1ccc3c(c1)OCO3)oc1ccccc12	n	n	n	31.6µM
Cc1ccc(Cl)cc1-n1c(=O)c2sc3ccccc3c2n(CC(=O)NC2CCCC2)c1=O	n	n	n	n
CCN(c1ccccc1)S(=O)(=O)c1ccc(NC(=O)c2cc(=O)c3cc(C)c(C)cc3o2)cc1	n	x	n	n
CC(=O)c1cc(-c2ccc(F)cc2)n(CCC(=O)NCc2ccccc2C)c1C	n	x	n	n
CCN(CC)c1ccc(/C=N/NC(=S)NCc2ccccc2)cc1	n	n	n	25µM
Cc1cc(N2CCN(C(C(=O)NC3CCCC3)C(C)(C)C)CC2)c2ccccc2n1 (centres undefined)	n	x	n	n
Nc1nc(NCCOCCO)nc(NCC2CCCO2)c1[N+](=O)[O-] (centres undefined)	n	n	n	n
